PubChem BioAssay (NCI)
About 79,000 compounds went through this panel and 15% of them were active in at least one assay; those are over-represented in the sample as a whole. Unmarked numbers belong to inactive results. The source made the active and inactive calls. No stated cut-off is given here; in the data, active means growth inhibition above about 70%; inactive means the rest.

Test: NCI Yeast Anticancer Drug Screen. Data for the rad50EPP+ strain (AID 151);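 further: 0% = growth of vehicle-treated control cultures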
Conditions: S. cerevisiae rad50 mutant strain, at 1.2 µM, hits give high values
Method in brief: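 Genetically defined yeast (rad50EPP+, DNA damage repair alteration) is grown with compound, and inhibition of growth is expressed relative to vehicle-treated controls.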

Point of comparison: `OCC1OC(OCC(O)C(O)C(O)C(/C=N/Nc2ccccc2)=N/Nc2ccccc2)C(O)C(O)C1O` (stereo not drawn), growth inhibition 9%. Against it:
- CCN(CC)CC[n+]1ccc2c(C)c3[nH]c4ccc(O)cc4c3c(C)c2c1 — lower, 4%
- O=[n+]1c2ccc(Cl)cc2n([O-])c2ccc(Cl)cc21 — the same, 9%
- CCOP(=O)(OCC)C(Cc1ccccc1)N=C(c1ccccc1)c1ccccc1 (stereo not drawn) — lower, 8%
- CC[C@@]1(O)C(=O)OCc2c1cc1n(c2=O)Cc2cc3c(N)cccc3nc2-1 — higher, 13%
- COC1C=COC2(C)Oc3c(C)c(O)c4c(c3C2=O)/C(=N/C2CCC(O)OC2C)C=C(NC(=O)/C(C)=C\C(=O)C2CC2C(O)C(C)C(O)C(C)C(OC(C)=O)C1C)C4=O (stereo not drawn) — lower, -2%
- COc1cc2c(c(OC)c1OC)-c1c(cc3c(c1OC)OCO3)CC(C)C(C)(O)C2OC(=O)c1ccccc1 (stereo not drawn) — lower, -2%
- O=c1ssc2ncccc12 — lower, -5%
- O=C1C2C(C(=O)N1c1ccc(OCc3ccccc3)cc1)C1c3ccccc3C2C2CCCCN21 (stereo not drawn) — lower, -1%
- COc1ccc(-c2cn(-c3ccc(I)cc3)c3ncnc(N)c23)cc1 — lower, -2%
- CCOC(=O)C(NC(=O)c1ccccc1)(N1CCN(c2cc3c(cc2F)c(=O)c(C(=O)O)cn3C2CC2)CC1)C(F)(F)F (stereo not drawn) — lower, -1%
- C/C(=N\O)C1CC2C=C(C#N)C1N(Cc1ccccc1)C2 (stereo not drawn) — lower, 2%
- CC/C(=C(\c1ccccc1)c1ccc(OCCN(C)C)cc1)c1ccccc1 — higher, 12%
- COc1ccccc1N=NC(C(=O)c1ccccc1)C(=O)c1ccccc1 — lower, -47%
- CC(O)C(O)C(O)C(/C=N\Nc1ccccc1)=N/Nc1ccccc1 (stereo not drawn) — higher, 14%
- COc1ccc(/C=C2\SC(=S)N(/C=C/c3nc4ccccc4[nH]c3=O)C2=O)cc1OC — lower, 1%
- N#CN=Nc1cc(Cl)c(N=NC#N)cc1Cl — lower, -4%
- Cc1ccc(S(=O)(=O)Oc2cc(Cl)c(Cl)cc2Cl)cc1 — lower, -1%
- c1ccc2c(c1)Oc1cccc3cccc-2c13 — higher, 11%
- O=C(c1ccc(Cl)cc1Cl)C(Cl)Cl — higher, 40%
- CC(C)C1=CCC2C(=C1)CCC1C(C)(C(=O)O)CCCC21C (stereo not drawn) (tested in a mixture with another compound) — higher, 30%
- COc1cc(/C=C2\CCc3ccccc3C2=O)cc(OC)c1OC — lower, 1%
- CC(=O)[O][Bi]([c]1ccccc1)[c]1ccccc1 — higher, 31%
- S=C(N/N=C/c1ccccn1)Nc1ccc(Cl)cc1 — lower, -3%
- COc1cc(CC2CC(c3ccc4c(c3)OCO4)OC2=O)cc(OC)c1OC (stereo not drawn) — lower, -2%
- CNC1C(OC2C(OC3C(O)C(O)C(N=C(N)N)C(O)C3N=C(N)N)OC(C)C2(O)CO)OC(CO)C(O)C1O (stereo not drawn) — lower, -2%
- NNC(=O)CCc1ccc2ccc3ccccc3c2c1 — lower, 2%
- Oc1ccc2ccccc2c1C(c1ccc(Cl)cc1)c1c(O)ccc2ccccc12 — lower, -50%
- CCCCN(CCCC)CCSc1ccc(Cl)cc1 — lower, -10%
- CCC(C)COC(=O)c1ccc(N=Cc2ccc(C=Nc3ccc(C(=O)OCC(C)CC)cc3)cc2)cc1 (stereo not drawn) — lower, 5%
- CC1(C)C(=O)OC(n2cc(F)c(=O)[nH]c2=O)C1=O (stereo not drawn) — lower, -30%
- O=[N+]([O-])CC(SCc1ccccc1)c1ccc2c(c1)OCO2 (stereo not drawn) — higher, 44%
- COc1cc2c(cc1[N+](=O)[O-])C(=O)C(Br)(Br)CCC2 — higher, 40%
- COc1ccc(N=C2C(=O)Nc3ccc(Br)cc32)cc1 — lower, -9%
- Cn1c(=O)c2ccccc2c2ccccc21 — lower, 0%
- CC[n+]1ccc2c(C)c3[nH]c4ccc(O)cc4c3c(C)c2c1 — higher, 16%
- CC(=O)ON1C(=O)c2cccc3cccc(c23)C1=O — lower, -2%
- COc1ccc2ccc3ccccc3c2c1C=O — lower, 0%
- OC1CCCc2c1cc1ccc3cccc4ccc2c1c34 (stereo not drawn) — lower, 0%

Same assay, conditions: S. cerevisiae rad50 mutant strain, at 3.7 µM, hits give high values

Point of comparison: `N#CN=Nc1cc(Cl)c(N=NC#N)cc1Cl`, growth inhibition -3%. Against it:
- CCN(CC)CC[n+]1ccc2c(C)c3[nH]c4ccc(O)cc4c3c(C)c2c1 — higher, 16%
- O=[n+]1c2ccc(Cl)cc2n([O-])c2ccc(Cl)cc21 — higher, 18%
- CCOP(=O)(OCC)C(Cc1ccccc1)N=C(c1ccccc1)c1ccccc1 (stereo not drawn) — higher, 12%
- CC[C@@]1(O)C(=O)OCc2c1cc1n(c2=O)Cc2cc3c(N)cccc3nc2-1 — higher, 30%
- COC1C=COC2(C)Oc3c(C)c(O)c4c(c3C2=O)/C(=N/C2CCC(O)OC2C)C=C(NC(=O)/C(C)=C\C(=O)C2CC2C(O)C(C)C(O)C(C)C(OC(C)=O)C1C)C4=O (stereo not drawn) — lower, -10%
- COc1cc2c(c(OC)c1OC)-c1c(cc3c(c1OC)OCO3)CC(C)C(C)(O)C2OC(=O)c1ccccc1 (stereo not drawn) — lower, -19%
- O=c1ssc2ncccc12 — higher, 6%
- O=C1C2C(C(=O)N1c1ccc(OCc3ccccc3)cc1)C1c3ccccc3C2C2CCCCN21 (stereo not drawn) — higher, 4%
- COc1ccc(-c2cn(-c3ccc(I)cc3)c3ncnc(N)c23)cc1 — higher, 1%
- CCOC(=O)C(NC(=O)c1ccccc1)(N1CCN(c2cc3c(cc2F)c(=O)c(C(=O)O)cn3C2CC2)CC1)C(F)(F)F (stereo not drawn) — higher, 0%
- C/C(=N\O)C1CC2C=C(C#N)C1N(Cc1ccccc1)C2 (stereo not drawn) — higher, 2%
- CC/C(=C(\c1ccccc1)c1ccc(OCCN(C)C)cc1)c1ccccc1 — higher, 2%
- COc1ccccc1N=NC(C(=O)c1ccccc1)C(=O)c1ccccc1 — lower, -21%
- CC(O)C(O)C(O)C(/C=N\Nc1ccccc1)=N/Nc1ccccc1 (stereo not drawn) — higher, 26%
- COc1ccc(/C=C2\SC(=S)N(/C=C/c3nc4ccccc4[nH]c3=O)C2=O)cc1OC — higher, 3%
- Cc1ccc(S(=O)(=O)Oc2cc(Cl)c(Cl)cc2Cl)cc1 — higher, 9%
- c1ccc2c(c1)Oc1cccc3cccc-2c13 — higher, 8%
- O=C(c1ccc(Cl)cc1Cl)C(Cl)Cl — higher, 53%
- CC(C)C1=CCC2C(=C1)CCC1C(C)(C(=O)O)CCCC21C (stereo not drawn) (tested in a mixture with another compound) — higher, 33%
- COc1cc(/C=C2\CCc3ccccc3C2=O)cc(OC)c1OC — higher, 2%
- CC(=O)[O][Bi]([c]1ccccc1)[c]1ccccc1 — higher, 39%
- S=C(N/N=C/c1ccccn1)Nc1ccc(Cl)cc1 — the same, -3%
- COc1cc(CC2CC(c3ccc4c(c3)OCO4)OC2=O)cc(OC)c1OC (stereo not drawn) — higher, -1%
- CNC1C(OC2C(OC3C(O)C(O)C(N=C(N)N)C(O)C3N=C(N)N)OC(C)C2(O)CO)OC(CO)C(O)C1O (stereo not drawn) — higher, 4%
- NNC(=O)CCc1ccc2ccc3ccccc3c2c1 — higher, 4%
- Oc1ccc2ccccc2c1C(c1ccc(Cl)cc1)c1c(O)ccc2ccccc12 — lower, -61%
- CCCCN(CCCC)CCSc1ccc(Cl)cc1 — lower, -20%
- CCC(C)COC(=O)c1ccc(N=Cc2ccc(C=Nc3ccc(C(=O)OCC(C)CC)cc3)cc2)cc1 (stereo not drawn) — higher, 5%
- CC1(C)C(=O)OC(n2cc(F)c(=O)[nH]c2=O)C1=O (stereo not drawn) — lower, -29%
- OCC1OC(OCC(O)C(O)C(O)C(/C=N/Nc2ccccc2)=N/Nc2ccccc2)C(O)C(O)C1O (stereo not drawn) — higher, 30%
- COc1ccc(N=C2C(=O)Nc3ccc(Br)cc32)cc1 — higher, 1%
- Cn1c(=O)c2ccccc2c2ccccc21 — higher, 19%
- CC[n+]1ccc2c(C)c3[nH]c4ccc(O)cc4c3c(C)c2c1 — higher, 34%
- CC(=O)ON1C(=O)c2cccc3cccc(c23)C1=O — higher, 0%
- COc1ccc2ccc3ccccc3c2c1C=O — higher, 2%
- OC1CCCc2c1cc1ccc3cccc4ccc2c1c34 (stereo not drawn) — higher, 37%

In the case of `O=[N+]([O-])CC(SCc1ccccc1)c1ccc2c(c1)OCO2` (stereo not drawn), the growth inhibition is reported as 91% (active).
For `COc1cc2c(cc1[N+](=O)[O-])C(=O)C(Br)(Br)CCC2`, the growth inhibition was 73% (active).
